# Compounds without any hit were thinned out: in the full panel of roughly 79,000, 15% have a hit. Unmarked numbers belong to inactive results. Active and inactive are the calls of the source. Cut-off read from the data, not from the text of the source: active = growth inhibition above about 70%; inactive = the rest.
# Tests used:
# [1] = NCI Yeast Anticancer Drug Screen. Data for the rad52 strain (AID 147);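 note: 0% = growth of vehicle-treated control cultures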; conditions: S. cerevisiae rad52 mutant growth inhibition, stronger effect = higher value
# Method in brief: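 Read-out: growth inhibition versus vehicle-treated controls. Cells were a DNA repair-deficient yeast strain treated with compounds.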
# [2] = NCI Yeast Anticancer Drug Screen. Data for the wt1 strain (AID 149);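 note: 0% = growth of vehicle-treated wt1 cultures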; conditions: S. cerevisiae wt1 strain (SPY 50644) growth inhibition, stronger effect = higher value
# Method in brief: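 Growth inhibition read against vehicle controls after compound exposure of the wt1 yeast strain.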
# [3] = NCI Yeast Anticancer Drug Screen. Data for the rad50EPP+ strain (AID 151);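 note: 0% = growth of vehicle-treated control cultures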; conditions: S. cerevisiae rad50 mutant strain, stronger effect = higher value
# Method in brief: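 Growth inhibition read against vehicle controls in rad50EPP+ yeast, a strain altered in DNA damage repair, after compound exposure.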
# [4] = NCI Yeast Anticancer Drug Screen. Data for the mgt1 strain (AID 153); conditions: S. cerevisiae mgt1 mutant growth inhibition, stronger effect = higher value
# Method in brief: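 mgt1 yeast grown with test compound; read-out is growth inhibition versus vehicle-treated cultures.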
# [5] = NCI Yeast Anticancer Drug Screen. Data for the rad50 strain (AID 155);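 note: 0% = growth of vehicle-only cultures of the same strain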; conditions: S. cerevisiae rad50 strain growth inhibition, stronger effect = higher value
# Method in brief: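 Readout: growth inhibition relative to vehicle-treated cultures. Compound exposure was carried out in a genetically defined yeast strain deficient in DNA damage repair.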
# [6] = NCI Yeast Anticancer Drug Screen. Data for the mec2-1 strain (AID 157); conditions: S. cerevisiae mec2-1 strain, stronger effect = higher value
# Method in brief: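 Yeast mec2-1 mutant treated with compound. Readout: growth inhibition vs vehicle controls.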
# [7] = NCI Yeast Anticancer Drug Screen. Data for the rad14 strain (AID 159);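 note: 0% = growth of vehicle-treated control cultures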; conditions: S. cerevisiae rad14 strain growth inhibition, stronger effect = higher value
# Method in brief: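 Growth inhibition vs vehicle controls; genetically altered yeast strain (DNA damage repair defect) treated with test compounds.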
# [8] = NCI Yeast Anticancer Drug Screen. Data for the sgs1 mgt1 strain (AID 161);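 note: 0% = growth of cultures given vehicle only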; conditions: S. cerevisiae sgs1 mgt1 strain, stronger effect = higher value
# Method in brief: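 Mutant yeast exposed to compound; growth scored against vehicle-only wells.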
# [9] = NCI Yeast Anticancer Drug Screen. Data for the CLN2oe strain (AID 163);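 note: 0% = growth of vehicle-only control cultures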; conditions: S. cerevisiae CLN2oe strain, stronger effect = higher value
# Method in brief: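 Read-out: yeast growth inhibition, expressed relative to vehicle-only controls. The strain bears an engineered cell-cycle alteration.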
# [10] = NCI Yeast Anticancer Drug Screen. Data for the cln2 rad14 strain (AID 165);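 note: 0% = growth equal to vehicle treated cultures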; conditions: S. cerevisiae cln2 rad14 strain, stronger effect = higher value
# Method in brief: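 cln2 rad14 yeast strain; compound exposure; growth inhibition read vs vehicle controls.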
# [11] = NCI Yeast Anticancer Drug Screen. Data for the bub3 strain (AID 167); conditions: S. cerevisiae bub3 mutant strain, stronger effect = higher value
# Method in brief: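 Readout: yeast growth inhibition, expressed relative to vehicle-only wells. The test organism is a mutant strain from a panel with lesions in DNA repair or checkpoint genes.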
# [12] = NCI Yeast Anticancer Drug Screen. Data for the wt2 strain (AID 169);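 note: 0% = growth of vehicle-treated yeast cultures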; conditions: S. cerevisiae wt2 strain growth inhibition, stronger effect = higher value
# Method in brief: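 Read-out: growth inhibition versus vehicle-treated control cultures after compound exposure of the yeast strain.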
# [13] = NCI Yeast Anticancer Drug Screen. Data for the mlh1 strain (AID 171);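 note: 0% = growth of vehicle-treated control cultures of the same strain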; conditions: S. cerevisiae mlh1 strain growth inhibition, stronger effect = higher value
# Method in brief: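 Read-out: growth inhibition versus vehicle controls. Strain: engineered yeast with a defined DNA repair or cell cycle defect, compound-treated.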
# [14] = NCI Yeast Anticancer Drug Screen. Data for the sgs1 strain (AID 173);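 note: 0% = growth of vehicle-only control cultures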; conditions: S. cerevisiae sgs1 mutant, stronger effect = higher value
# Method in brief: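 Read-out: yeast growth inhibition relative to vehicle controls, following compound exposure of a strain with a defined DNA repair/cell cycle alteration.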
# [15] = NCI Yeast Anticancer Drug Screen. Data for the mlh1 rad18 strain (AID 175); conditions: S. cerevisiae mlh1 rad18 strain growth inhibition, stronger effect = higher value
# Method in brief: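 Yeast w/ defined DNA-repair lesions; compound exposure; growth vs vehicle controls → % inhibition.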
# [16] = NCI Yeast Anticancer Drug Screen. Data for the rad18 strain (AID 177); conditions: S. cerevisiae rad18 mutant growth inhibition, stronger effect = higher value
# Method in brief: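 Readout: growth inhibition vs vehicle controls. Cells: genetically altered yeast strain, DNA repair defect.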
# [17] = at 5.0 µM (retest, dose inferred, filed as 0.5)
# [18] = at 50.0 µM (retest, dose inferred, filed as 5.0)
smiles,measurement,setting,value
COC(=O)Nc1cn2ccc(C(Cl)=C(Cl)Cl)cc2n1,growth inhibition,[1]; at 1.2 µM,-12%
same,growth inhibition,[1]; at 3.7 µM,-17%
same,growth inhibition,[1]; at 11.0 µM,-21%
same,growth inhibition,[1]; at 33.0 µM,-33%
same,growth inhibition,[1]; at 100.0 µM,-16%
same,growth inhibition,[2]; at 1.2 µM,-16%
same,growth inhibition,[2]; at 3.7 µM,-21%
same,growth inhibition,[2]; at 11.0 µM,-33%
same,growth inhibition,[2]; at 33.0 µM,-29%
same,growth inhibition,[2]; at 100.0 µM,-33%
same,growth inhibition,[3]; at 1.2 µM,-27%
same,growth inhibition,[3]; at 3.7 µM,-19%
same,growth inhibition,[3]; at 11.0 µM,-32%
same,growth inhibition,[3]; at 33.0 µM,-27%
same,growth inhibition,[3]; at 100.0 µM,-28%
same,growth inhibition,[4]; at 1.2 µM,-21%
same,growth inhibition,[4]; at 3.7 µM,-17%
same,growth inhibition,[4]; at 11.0 µM,-29%
same,growth inhibition,[4]; at 33.0 µM,-24%
same,growth inhibition,[4]; at 100.0 µM,-22%
same,growth inhibition,[5]; at 1.2 µM,-22%
same,growth inhibition,[5]; at 3.7 µM,-32%
same,growth inhibition,[5]; [17],21%
same,growth inhibition,[5]; at 11.0 µM,-35%
same,growth inhibition,[5]; at 33.0 µM,-36%
same,growth inhibition,[5]; [18],29%
same,growth inhibition,[5]; at 50.0 µM,-4.2%
same,growth inhibition,[5]; at 100.0 µM,-32%
same,growth inhibition,[6]; at 1.2 µM,4%
same,growth inhibition,[6]; at 3.7 µM,-5%
same,growth inhibition,[6]; [17],17%
same,growth inhibition,[6]; at 11.0 µM,5%
same,growth inhibition,[6]; at 33.0 µM,3%
same,growth inhibition,[6]; [18],15%
same,growth inhibition,[6]; at 50.0 µM,-9.5%
same,growth inhibition,[6]; at 100.0 µM,-4%
same,growth inhibition,[7]; at 1.2 µM,18%
same,growth inhibition,[7]; at 3.7 µM,-11%
same,growth inhibition,[7]; at 11.0 µM,1%
same,growth inhibition,[7]; at 33.0 µM,-13%
same,growth inhibition,[7]; at 100.0 µM,-17%
same,growth inhibition,[8]; [17],28%
same,growth inhibition,[8]; [18],40%
same,growth inhibition,[8]; at 50.0 µM,-27.6%
same,growth inhibition,[9]; at 1.2 µM,42%
same,growth inhibition,[9]; at 3.7 µM,27%
same,growth inhibition,[9]; at 11.0 µM,35%
same,growth inhibition,[9]; at 33.0 µM,21%
same,growth inhibition,[9]; at 100.0 µM,18%
same,growth inhibition,[10]; [17],7%
same,growth inhibition,[10]; [18],21%
same,growth inhibition,[10]; at 50.0 µM,-5.65%
same,growth inhibition,[11]; at 1.2 µM,-8%
same,growth inhibition,[11]; at 3.7 µM,-14%
same,growth inhibition,[11]; [17],24%
same,growth inhibition,[11]; at 11.0 µM,-28%
same,growth inhibition,[11]; at 33.0 µM,-21%
same,growth inhibition,[11]; [18],29%
same,growth inhibition,[11]; at 50.0 µM,-24.1%
same,growth inhibition,[11]; at 100.0 µM,-20%
same,growth inhibition,[12]; at 1.2 µM,-40%
same,growth inhibition,[12]; at 3.7 µM,-33%
same,growth inhibition,[12]; at 11.0 µM,-50%
same,growth inhibition,[12]; at 33.0 µM,-49%
same,growth inhibition,[12]; at 100.0 µM,-53%
same,growth inhibition,[13]; at 1.2 µM,29%
same,growth inhibition,[13]; at 3.7 µM,23%
same,growth inhibition,[13]; at 11.0 µM,14%
same,growth inhibition,[13]; at 33.0 µM,10%
same,growth inhibition,[13]; at 100.0 µM,12%
same,growth inhibition,[14]; at 1.2 µM,6%
same,growth inhibition,[14]; at 3.7 µM,2%
same,growth inhibition,[14]; at 11.0 µM,-18%
same,growth inhibition,[14]; at 33.0 µM,-16%
same,growth inhibition,[14]; at 100.0 µM,-11%
same,growth inhibition,[15]; [17],65%
same,growth inhibition,[15]; [18],78% (active)
same,growth inhibition,[15]; at 50.0 µM,-12.5%
same,growth inhibition,[16]; at 1.2 µM,-16%
same,growth inhibition,[16]; at 3.7 µM,-22%
same,growth inhibition,[16]; at 11.0 µM,-13%
same,growth inhibition,[16]; at 33.0 µM,-39%
same,growth inhibition,[16]; at 100.0 µM,-46%
O=c1c2ccccc2nc(-c2ccccc2)n1O,growth inhibition,[1]; at 1.2 µM,16%
same,growth inhibition,[1]; at 3.7 µM,19%
same,growth inhibition,[1]; at 11.0 µM,62%
same,growth inhibition,[1]; at 33.0 µM,95% (active)
same,growth inhibition,[1]; at 100.0 µM,97% (active)
same,growth inhibition,[2]; at 1.2 µM,12%
same,growth inhibition,[2]; at 3.7 µM,15%
same,growth inhibition,[2]; at 11.0 µM,63%
same,growth inhibition,[2]; at 33.0 µM,97% (active)
same,growth inhibition,[2]; at 100.0 µM,97% (active)
same,growth inhibition,[3]; at 1.2 µM,3%
same,growth inhibition,[3]; at 3.7 µM,3%
same,growth inhibition,[3]; at 11.0 µM,16%
same,growth inhibition,[3]; at 33.0 µM,82% (active)
same,growth inhibition,[3]; at 100.0 µM,87% (active)
same,growth inhibition,[4]; at 1.2 µM,31%
same,growth inhibition,[4]; at 3.7 µM,26%
same,growth inhibition,[4]; at 11.0 µM,92% (active)
same,growth inhibition,[4]; at 33.0 µM,98% (active)
same,growth inhibition,[4]; at 100.0 µM,97% (active)
same,growth inhibition,[5]; at 1.2 µM,36%
same,growth inhibition,[5]; at 3.7 µM,39%
same,growth inhibition,[5]; [17],45%
same,growth inhibition,[5]; at 11.0 µM,89% (active)
same,growth inhibition,[5]; at 33.0 µM,97% (active)
same,growth inhibition,[5]; [18],99% (active)
same,growth inhibition,[5]; at 50.0 µM,99% (active)
same,growth inhibition,[5]; at 100.0 µM,98% (active)
same,growth inhibition,[6]; at 1.2 µM,18%
same,growth inhibition,[6]; at 3.7 µM,16%
same,growth inhibition,[6]; [17],14%
same,growth inhibition,[6]; at 11.0 µM,55%
same,growth inhibition,[6]; at 33.0 µM,96% (active)
same,growth inhibition,[6]; [18],99% (active)
same,growth inhibition,[6]; at 50.0 µM,98.2% (active)
same,growth inhibition,[6]; at 100.0 µM,97% (active)
same,growth inhibition,[7]; at 1.2 µM,51%
same,growth inhibition,[7]; at 3.7 µM,59%
same,growth inhibition,[7]; at 11.0 µM,97% (active)
same,growth inhibition,[7]; at 33.0 µM,99% (active)
same,growth inhibition,[7]; at 100.0 µM,98% (active)
same,growth inhibition,[8]; [17],66%
same,growth inhibition,[8]; [18],99% (active)
same,growth inhibition,[8]; at 50.0 µM,98.8% (active)
same,growth inhibition,[9]; at 1.2 µM,1%
same,growth inhibition,[9]; at 3.7 µM,9%
same,growth inhibition,[9]; at 11.0 µM,29%
same,growth inhibition,[9]; at 33.0 µM,86% (active)
same,growth inhibition,[9]; at 100.0 µM,88% (active)
same,growth inhibition,[10]; [17],-11%
same,growth inhibition,[10]; [18],96% (active)
same,growth inhibition,[10]; at 50.0 µM,97% (active)
same,growth inhibition,[11]; at 1.2 µM,12%
same,growth inhibition,[11]; at 3.7 µM,18%
same,growth inhibition,[11]; [17],43%
same,growth inhibition,[11]; at 11.0 µM,78% (active)
same,growth inhibition,[11]; at 33.0 µM,95% (active)
same,growth inhibition,[11]; [18],99% (active)
same,growth inhibition,[11]; at 50.0 µM,97.9% (active)
same,growth inhibition,[11]; at 100.0 µM,95% (active)
same,growth inhibition,[12]; at 1.2 µM,24%
same,growth inhibition,[12]; at 3.7 µM,55%
same,growth inhibition,[12]; at 11.0 µM,96% (active)
same,growth inhibition,[12]; at 33.0 µM,98% (active)
same,growth inhibition,[12]; at 100.0 µM,98% (active)
same,growth inhibition,[13]; at 1.2 µM,50%
same,growth inhibition,[13]; at 3.7 µM,48%
same,growth inhibition,[13]; at 11.0 µM,95% (active)
same,growth inhibition,[13]; at 33.0 µM,98% (active)
same,growth inhibition,[13]; at 100.0 µM,98% (active)
same,growth inhibition,[14]; at 1.2 µM,32%
same,growth inhibition,[14]; at 3.7 µM,48%
same,growth inhibition,[14]; at 11.0 µM,93% (active)
same,growth inhibition,[14]; at 33.0 µM,97% (active)
same,growth inhibition,[14]; at 100.0 µM,97% (active)
same,growth inhibition,[15]; [17],55%
same,growth inhibition,[15]; [18],99% (active)
same,growth inhibition,[15]; at 50.0 µM,98.5% (active)
same,growth inhibition,[16]; at 1.2 µM,39%
same,growth inhibition,[16]; at 3.7 µM,35%
same,growth inhibition,[16]; at 11.0 µM,89% (active)
same,growth inhibition,[16]; at 33.0 µM,97% (active)
same,growth inhibition,[16]; at 100.0 µM,97% (active)
